From PubChem BioAssay (NCATS)
Inconclusive results are not listed. Active and inactive are the calls of the source. Unless noted, calls follow the shape of the dose curve; as a rule, active = well fitted curve in the direction sought with a large enough effect; inconclusive = small, poorly fitted or top-dose-only effect, or another doubt; inactive = no such curve, though single readings can be large; an effect the other way counts as inactive or inconclusive.

Columns and labels:
[1] = target: Ubiquitin carboxyl-terminal hydrolase 1 (Homo sapiens) (UniProt O94782); assay: Inhibitors of USP1/UAF1: Pilot qHTS (AID 504865);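 also: rhodamine fluorescence freed from ubiquitin-rhodamine substrate followed over time; top concentration of the series differs between compounds; % is scaled to controls: 0 for no effect and ±100 for the full control effect; nearly all actives have a fitted effect of over 35% in size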
Ubiquitin carboxyl-terminal hydrolase 1 (Homo sapiens), sequence (O94782 whole entry, looked up): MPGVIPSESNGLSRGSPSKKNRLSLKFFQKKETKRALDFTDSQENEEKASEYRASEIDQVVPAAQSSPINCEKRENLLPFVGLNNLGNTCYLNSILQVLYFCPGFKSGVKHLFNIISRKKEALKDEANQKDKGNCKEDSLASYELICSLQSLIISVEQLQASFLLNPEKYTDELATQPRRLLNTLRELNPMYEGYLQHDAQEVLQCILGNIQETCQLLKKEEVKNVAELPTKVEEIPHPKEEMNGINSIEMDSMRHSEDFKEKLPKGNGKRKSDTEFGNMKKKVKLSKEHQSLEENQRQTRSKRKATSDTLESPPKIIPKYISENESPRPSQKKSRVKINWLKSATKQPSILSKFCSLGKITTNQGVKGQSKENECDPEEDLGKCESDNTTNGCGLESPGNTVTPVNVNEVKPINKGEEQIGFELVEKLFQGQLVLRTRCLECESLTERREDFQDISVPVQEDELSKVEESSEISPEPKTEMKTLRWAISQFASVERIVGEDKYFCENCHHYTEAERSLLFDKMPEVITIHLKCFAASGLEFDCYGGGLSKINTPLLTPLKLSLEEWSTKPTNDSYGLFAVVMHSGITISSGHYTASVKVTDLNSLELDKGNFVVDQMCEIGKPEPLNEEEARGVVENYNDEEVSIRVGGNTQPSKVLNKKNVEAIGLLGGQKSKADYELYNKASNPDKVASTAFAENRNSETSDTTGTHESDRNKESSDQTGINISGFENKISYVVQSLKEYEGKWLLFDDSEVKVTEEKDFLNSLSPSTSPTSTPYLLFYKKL
Outline: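 Enzyme-free wells gave the negative control, while test wells held 1nM USP1/UAF1 preincubated with compound for 15 min at room temperature. Ub-Rho at 150nM final started the reaction, and fluorescence at 480/540 nm was recorded kinetically.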

[2] = S16 Schwann cell viability assay (CellTiter-Glo assay) (AID 624031);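 also: cellular ATP luminescence as a viability measure; plate controls were DMSO-treated cells for no effect and cell-free wells for full effect; nearly all actives have a fitted effect of over 70% in size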
Outline: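 Native S16 rat Schwann cells, 500-750 cells/well in DMEM with 10% FBS, dosed with compound after overnight culture and incubated 24h at 37 degree Celsius/5% CO2. Viability by CellTiter-Glo luminescence; % activity normalized to no-cell wells and DMSO-treated cells.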

[3] = S16 Schwann cell PMP22 intronic element firefly luciferase assay (AID 624032); also: nearly all actives have a fitted effect of over 30% in size; also: potency is read from the fitted curve at half-maximal effect
Outline: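 Rat S16 Schwann cells stably carrying firefly luciferase driven by a PMP22 intronic element, in 10% FBS, treated 24 h at 37 C. ONE-Glo luminescence normalized to PTC124 control and DMSO (0%); curves classed by r2, magnitude and activity.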

[4] = S16 Schwann cell PMP22 intronic element beta-lactamase assay (AID 624044; calls by dose curve;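 also: 0% = DMSO and -100% = potassium clavulanate positive control; nearly all actives have a fitted effect of over 15% in size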); settings: S16 rat Schwann cells, PMP22 element beta-lactamase FRET, 24 h; ratio activity, negative = inhibition: at 38.3 µM (top of the series)
Outline: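 Rat S16 Schwann cells with beta-Lac driven by a PMP22 intronic element, compound-treated 24 h at 37 °C. LiveBLAzer FRET B/G read: 460 nm normalized to potassium clavulanate vs DMSO; 535 nm FRET as viability; concentration-effect curves classified.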

DIV17 = assay: qHTS profiling for inhibitors of Plasmodium falciparum proliferation (AID 504749); also: nearly all actives have a fitted effect of over 60% in size; also: potency is read from the fitted curve at half-maximal effect;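 as to activity, negative = inhibition: 0% = DMSO vehicle and full inhibition = artemisinin control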; settings: P. falciparum in erythrocytes, SYBR Green DNA, 72 h; series mostly up to 28.7 µM
Outline: (§1)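 Readout was DNA-dye fluorescence from lysed cultures, ex 485/em 535 nm. Parasitized red cells had grown 72 h with compound; data scaled between 0.29 uM artemisinin and DMSO wells and corrected using vehicle-only plates.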

W2 = assay: as above; settings: P. falciparum in erythrocytes, SYBR Green DNA, 72 h; series mostly up to 28.7 µM
Outline: as §1

[5] = target: Tyrosyl-DNA phosphodiesterase 1 (Homo sapiens) (UniProt Q9NUW8); assay: Confirmation Assay for Inhibitors of Tyrosyl-DNA Phosphodiesterase (TDP1) (AID 489007); settings: recombinant human TDP1 enzymatic activity, dose-response; also: potency is read from the fitted curve at half-maximal effect; nearly all actives have a fitted effect of over 40% in size
Tyrosyl-DNA phosphodiesterase 1 (Homo sapiens), sequence (Q9NUW8 whole entry, looked up): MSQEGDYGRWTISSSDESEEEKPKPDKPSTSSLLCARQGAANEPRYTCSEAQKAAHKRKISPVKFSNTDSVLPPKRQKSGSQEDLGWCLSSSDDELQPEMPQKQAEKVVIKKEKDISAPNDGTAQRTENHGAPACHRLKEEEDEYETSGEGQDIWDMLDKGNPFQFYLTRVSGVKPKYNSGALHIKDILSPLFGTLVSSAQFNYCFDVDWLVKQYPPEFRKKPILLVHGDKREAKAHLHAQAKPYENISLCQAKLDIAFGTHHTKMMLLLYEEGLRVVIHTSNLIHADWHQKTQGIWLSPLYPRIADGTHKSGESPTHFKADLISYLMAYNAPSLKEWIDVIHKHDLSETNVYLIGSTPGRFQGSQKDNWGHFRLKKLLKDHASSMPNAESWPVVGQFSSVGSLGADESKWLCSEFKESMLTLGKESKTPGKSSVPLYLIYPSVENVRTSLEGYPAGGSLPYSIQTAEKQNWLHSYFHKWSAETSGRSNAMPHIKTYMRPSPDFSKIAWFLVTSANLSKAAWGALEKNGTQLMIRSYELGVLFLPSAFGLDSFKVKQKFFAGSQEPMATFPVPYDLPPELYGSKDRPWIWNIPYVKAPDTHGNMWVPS
Outline: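 Recombinant E. coli-expressed Tdp1 (1 nM final) was preincubated with compounds 15 min at room temperature, then reacted 5 min with 15 nM 5'-biotin/3'-phosphotyrosine-FITC DNA substrate; cleavage read as loss of AlphaScreen signal (10 ug/ml beads, 10 min).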

[6] = target: Tumor susceptibility gene 101 protein (Homo sapiens) (UniProt Q99816); assay: qHTS Assay for Iinhibitors of HIV-1 Budding by Blocking the Interaction of PTAP/TSG101: Hit Validation (AID 651600); also: % is scaled to controls: 0 for no effect and ±100 for the full control effect; nearly all actives have a fitted effect of over 70% in size
Tumor susceptibility gene 101 protein (Homo sapiens), sequence (Q99816 whole entry, looked up): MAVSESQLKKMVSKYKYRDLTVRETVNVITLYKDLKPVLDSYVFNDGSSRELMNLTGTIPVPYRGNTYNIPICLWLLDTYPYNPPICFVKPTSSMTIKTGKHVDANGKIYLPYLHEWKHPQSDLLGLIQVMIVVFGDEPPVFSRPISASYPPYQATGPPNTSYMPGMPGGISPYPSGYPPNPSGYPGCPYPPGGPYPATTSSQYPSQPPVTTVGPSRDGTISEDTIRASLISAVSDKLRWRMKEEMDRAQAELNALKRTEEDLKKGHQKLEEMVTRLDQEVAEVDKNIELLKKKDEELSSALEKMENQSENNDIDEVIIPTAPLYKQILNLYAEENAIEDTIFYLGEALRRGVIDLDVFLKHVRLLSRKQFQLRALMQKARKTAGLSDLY
Outline: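 Measuring PTAP–Tsg101 interaction by FP: protein at 10 uM and fluorescent peptide at 50 nM (final), buffer 10 mM HEPES pH 7.5 with 0.15 M NaCl, 3 mM EDTA, 0.1 mM TCEP, 0.01% Tween 20; 20 min incubation, r.t.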

[7] = target: Cytochrome P450 3A4 (Homo sapiens) (UniProt P08684); assay: qHTS Assay for Inhibitors and Substrates of Cytochrome P450 3A4 (AID 884); also: % is scaled to controls: 0 for no effect and ±100 for the full control effect; nearly all actives have a fitted effect of over 50% in size
Cytochrome P450 3A4 (Homo sapiens), sequence (P08684 whole entry, looked up): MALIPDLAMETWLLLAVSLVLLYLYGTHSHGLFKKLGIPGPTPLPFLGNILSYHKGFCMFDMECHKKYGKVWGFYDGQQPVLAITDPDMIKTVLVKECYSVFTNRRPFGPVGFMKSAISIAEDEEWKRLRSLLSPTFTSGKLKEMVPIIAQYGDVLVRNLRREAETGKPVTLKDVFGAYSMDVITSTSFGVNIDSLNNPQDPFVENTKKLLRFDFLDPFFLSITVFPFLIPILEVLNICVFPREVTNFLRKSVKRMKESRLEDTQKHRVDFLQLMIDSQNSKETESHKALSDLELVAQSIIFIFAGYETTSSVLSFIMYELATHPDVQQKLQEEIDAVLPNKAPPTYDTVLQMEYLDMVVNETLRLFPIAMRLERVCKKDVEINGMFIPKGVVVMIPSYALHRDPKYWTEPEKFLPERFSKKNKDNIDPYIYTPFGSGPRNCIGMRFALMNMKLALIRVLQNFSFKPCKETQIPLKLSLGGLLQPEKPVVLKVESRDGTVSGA
Outline: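 20 nM human CYP3A4 with 25 uM Luciferin-PPXE (at KM) in 200 mM KPO4, preincubated 10 min with compound; NADPH regeneration started a 60 min RT reaction. Luciferin detected by luminescence, normalized to 57 uM ketoconazole as full inhibition.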

[8] = Confirmation and Secondary Assay for Modulators of Hemoglobin Beta Chain Splicing at IVS2 654 locus (AID 910);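 also: HeLa cells stably carrying EGFP split by mutant beta-globin IVS2-654 intron; % of control where 0% means no effect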
Outline: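 HeLa cells stably expressing EGFP interrupted by β-globin IVS2-654 intron, seeded overnight in Opti-MEM/2% FCS, then treated 2 days at 37 °C. Restored splicing read as total peak GFP intensity per well by laser scanning cytometry (488 nm excitation, 500–520 nm emission); 500 nM antisense PNA as control.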

[9] = Confirmation and Secondary Assay for Modulators of Hemoglobin Beta Chain Splicing at IVS2 705 locus (AID 930);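 also: HeLa cells stably expressing the EGFP-705 splicing reporter; GFP fluorescence per well restored by corrected splicing of the IVS2-705 intron in EGFP; % of control where 0% means no effect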
Outline: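 HeLa cells stably carrying EGFP interrupted by mutant beta-globin intron 2 (IVS2-705) treated 2 days at 37C with compound; 500 nM antisense PNA as control. Correct splicing read as total peak GFP intensity per well by laser-scanning cytometry.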

C[C@]12CC[C@@H]3c4ccc(O)cc4CC[C@H]3[C@@H]1C[C@H](O)C2O (stereo not given in full)
inactive: Potency [1] | Potency [2] | Potency [3] | Potency [4] | Potency (DIV17) | Potency (W2)

Cc1ccc(S(=O)(=O)NC(=O)NC(C)Cc2ccccc2)cc1 (stereo not given)
inactive: Potency [1] | Potency [2] | Potency [3] | Potency (DIV17) | Potency (W2)

CC[C@@H](C)C(N)C(=O)O (stereo not given in full)
inactive: Potency [1] | Potency [2] | Potency [3] | Potency (DIV17) | Potency (W2)

Nc1ccc2c(c1Cl)C(=O)c1ccc(N)c(Cl)c1C2=O
active: Potency [5] 3.55 µM

COc1ccc(N2Cc3cccc(C(=O)N4CCN(C(=O)c5ccco5)CC4)c3C2=O)cc1
active: Potency [5] 7.08 µM

O=C1CC[C@H](C(=O)N[C@@H]2C[C@H]2c2ccccc2)N1
inactive: Potency [1] | Potency [2] | Potency [3] | Potency [4] | Potency (DIV17) | Potency (W2)

Cc1nc(S/C(=C/c2ccc(OCc3ccc(C(=O)O)cc3)cc2)C(=O)O)n[nH]1
active: Potency [5] 35.5 µM

COc1ccc(S(=O)(=O)NCc2cccs2)cc1
active: Potency [5] 112 µM

CO/N=C(/C(=O)N[C@@H]1C(=O)N2C(C(=O)O)=C(CSc3nc(C)c(CC(=O)O)s3)CS[C@H]12)c1csc(N)n1
inactive: Potency [1] | Potency [2] | Potency [3] | Potency [4] | Potency (DIV17) | Potency (W2)

C=C1[C@@H]2CC[C@H](C2)C1(C)C
inactive: Potency [1] | Potency [2] | Potency [3] | Potency (DIV17) | Potency (W2)

COc1ccc(OCc2cc(C(=O)O)c(C)o2)cc1
active: Potency [5] 10 µM

CC(O)C1CCC2C3CCC4CC(O)CCC4(C)C3CCC12C (stereo not given)
inactive: Potency [1] | Potency (DIV17) | Potency (W2)

CC(=O)NC1[C@H](O)C[C@@](O)(C(=O)O)O[C@H]1[C@H](O)[C@H](O)CO (stereo not given in full)
inactive: Potency [1] | Potency [2] | Potency [3] | Potency [4] | Potency (DIV17) | Potency (W2)

CCCC[C@H](O)c1ccccc1
inactive: Potency [1] | Potency [2] | Potency [3] | Potency [4] | Potency (DIV17) | Potency (W2)

NC(C(=O)O)c1ccc(O)cc1 (stereo not given)
inactive: Potency [1] | Potency [2] | Potency [3] | Potency (DIV17) | Potency (W2)

C[C@@H]1C(SC2Cn3cnc[n+]3C2)=C(C(=O)[O-])N2C(=O)[C@H]([C@@H](C)O)[C@@H]12 (stereo not given in full)
inactive: Potency [1] | Potency [2] | Potency [3] | Potency (DIV17) | Potency (W2)

CCN(CC)C(=O)Nc1ccc(OC[C@H](O)CNC(C)(C)C)c(C(C)=O)c1
inactive: Potency [1] | Potency [2] | Potency [3] | Potency [4] | Potency (DIV17) | Potency (W2)

COc1ccccc1C1CN(c2ccccc2)N=C1c1cccs1 (stereo not given)
active: Potency [5] 25.1 µM

CC(=O)Nc1ccc2nc3c(=O)[nH]c(=O)[nH]c3nc2c1
inactive: Potency [6]
active: Potency [5] 4.47 µM

C=C1c2cccc(OC)c2O[C@H](C(=O)OCC)[C@@H]1CCCCCC
active: Potency [5] 0.0251 µM

CC1(C)OC(=O)C(=Cc2ccc(-c3ccc(Cl)c(C(=O)O)c3)o2)C(=O)O1
active: Potency [5] 14.1 µM

O=C(NN1C(=O)C2CC=C(Cl)CC2C1=O)c1ccncc1 (stereo not given)
active: Potency [5] 31.6 µM

O=C(O)CC(O)CC(O)/C=C/c1c(C2CC2)nc2ccccc2c1-c1ccc(F)cc1 (stereo not given)
inactive: Potency [1] | Potency [2] | Potency (DIV17) | Potency (W2)

CC(=O)OCC(=O)[C@@]1(O)CCC2C3CCC4=CC(=O)C=CC4(C)C3C(O)C[C@]21C (stereo not given in full)
inactive: Potency [7] | Potency [8] | Potency [9] | Potency [1] | Potency [3] | Potency [4] | Potency (DIV17) | Potency (W2)

COc1cccc(OC)c1C(=O)NC1C(=O)N2C1SC(C)(C)C2C(=O)O (stereo not given)
inactive: Potency [7] | Potency [8] | Potency [9] | Potency [2] | Potency [4] | Potency (DIV17) | Potency (W2)

CNC1C(O)C(OC2C(N)CC(N)C(OC3OC(CN)=CCC3N)C2O)OCC1(C)O (stereo not given)
inactive: Potency [1] | Potency [3] | Potency (DIV17) | Potency (W2)

OCC1O[C@H](Oc2ccc(O)cc2)C(O)C(O)C1O (stereo not given in full)
inactive: Potency [7] | Potency [8] | Potency [9] | Potency [1] | Potency [2] | Potency [3] | Potency (DIV17) | Potency (W2)

C=C[C@H]1CN2CCC1C[C@H]2[C@H](O)c1ccnc2ccc(OC)cc12 (stereo not given in full)
inactive: Potency [2] | Potency [3]
active: ratio activity, negative = inhibition [4] -10.4% | Potency (DIV17) 0.757 µM | Potency (W2) 0.338 µM

CC[C@@]1(O)C[C@H](O[C@H]2C[C@@H](N(C)C)[C@@H](O[C@H]3C[C@@H](O)[C@@H](O[C@H]4CCC(=O)[C@@H](C)O4)[C@@H](C)O3)[C@@H](C)O2)c2c(cc3c(c2O)C(=O)c2c(O)cccc2C3=O)[C@H]1C(=O)OC
active: Potency (DIV17) 0.478 µM | Potency (W2) 0.151 µM

CCCCCCCCCCCC(=O)OCC(O)C1OCC(O)C1O (stereo not given)
inactive: Potency [2] | Potency [3] | Potency (DIV17) | Potency (W2)

CCC(C(=O)O)C1OC(C(C)C(O)C(C)C(=O)C(CC)C2OC3(C=CC(O)C4(CCC(C)(C5CCC(O)(CC)C(C)O5)O4)O3)C(C)CC2C)C(C)CC1C (stereo not given)
active: Potency [3] 0.102 µM | Potency (DIV17) 0.0757 µM
inactive: Potency [1]
